Test results as given in PubChem BioAssay (NCI).
This is part of a sample that, as a whole, favours compounds with a hit. Of some 79,000 tested, about 15% had one in any assay. A number with no mark means an inactive call. The source made the active and inactive calls. Cut-off read from the data, not from the text of the source: active = growth inhibition above about 70%; inactive = the rest.

Tests used:
[1] = NCI Yeast Anticancer Drug Screen. Data for the rad50 strain (AID 155);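 note: 0% = growth of vehicle-only cultures of the same strain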; details: S. cerevisiae rad50 strain growth inhibition, hits give high values
How it was run: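 Compounds were tested on a yeast strain with an engineered DNA damage repair alteration; the reported value is growth inhibition normalised to vehicle treatment.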

[2] = NCI Yeast Anticancer Drug Screen. Data for the mec2-1 strain (AID 157); details: S. cerevisiae mec2-1 strain, hits give high values
How it was run: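 Strain: mec2-1 (DNA repair/cell cycle alteration). Compound exposure, then growth measured; inhibition expressed relative to vehicle.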

[3] = NCI Yeast Anticancer Drug Screen. Data for the sgs1 mgt1 strain (AID 161);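 note: 0% = growth of cultures given vehicle only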; details: S. cerevisiae sgs1 mgt1 strain, hits give high values
How it was run: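 Inhibition of yeast growth, normalised to vehicle-treated controls, is reported for a strain bearing genetic alterations in DNA damage repair.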

[4] = NCI Yeast Anticancer Drug Screen. Data for the cln2 rad14 strain (AID 165);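 note: 0% = growth equal to vehicle treated cultures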; details: S. cerevisiae cln2 rad14 strain, hits give high values
How it was run: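 Compounds are applied to the cln2 rad14 yeast strain, and growth is then compared with that of vehicle-treated cultures to give inhibition.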

[5] = NCI Yeast Anticancer Drug Screen. Data for the bub3 strain (AID 167); details: S. cerevisiae bub3 mutant strain, hits give high values
How it was run: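 Growth of a checkpoint-deficient yeast mutant is measured after compound exposure. Values represent inhibition relative to vehicle.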

[6] = NCI Yeast Anticancer Drug Screen. Data for the mlh1 rad18 strain (AID 175); details: S. cerevisiae mlh1 rad18 strain growth inhibition, hits give high values
How it was run: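 Read-out is yeast growth inhibition, calculated against vehicle-only controls. The compound was applied to a strain engineered with DNA damage repair alterations.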

[7] = at 5.0 µM (retest, dose inferred, filed as 0.5)
[8] = at 50.0 µM (retest, dose inferred, filed as 5.0)

Structure (SMILES) | growth inhibition [1, 7] | growth inhibition [1, 8] | growth inhibition ([1]; at 50.0 µM) | growth inhibition [2, 7] | growth inhibition [2, 8] | growth inhibition ([2]; at 50.0 µM) | growth inhibition [3, 7] | growth inhibition [3, 8] | growth inhibition ([3]; at 50.0 µM) | growth inhibition [4, 7] | growth inhibition [4, 8] | growth inhibition ([4]; at 50.0 µM) | growth inhibition [5, 7] | growth inhibition [5, 8] | growth inhibition ([5]; at 50.0 µM) | growth inhibition [6, 7] | growth inhibition [6, 8] | growth inhibition ([6]; at 50.0 µM)
COC(=O)CSC(=S)Nc1ccc(Cl)cc1 | 3% | 92% (active) | 83.5% (active) | -6% | 96% (active) | 4.25% | -4% | 97% (active) | 44.3% | -5% | 60% | -74.6% | -7% | 85% (active) | 36.5% | 7% | 98% (active) | 51.4%
COc1cc(CC(=O)O)c(Cc2ccc3c(c2)Cc2ccccc2-3)cc1OC | -7% | 94% (active) | 49% | 4% | 77% (active) | 53.5% | -1% | 92% (active) | 52.1% | 6% | 91% (active) | 88.7% (active) | -7% | 95% (active) | 94.5% (active) | 2% | 88% (active) | 47.6%
CCO/C=C1N=C(/C=C/c2ccccc2Cl)OC/1=O | -6% | 84% (active) | 65% | 13% | 58% | 45.4% | 9% | 52% | 50.2% | 9% | 81% (active) | 20.2% | 13% | 81% (active) | 36.9% | -2% | 86% (active) | 71.7% (active)
CCCCCCCCC(=O)NCCCNCCCNC(=O)CCCCCCCC | -17% | -17% | 69% | -18% | -18% | 50.2% | -4% | -4% | 66.3% | -22% | -22% | 92.2% (active) | -28% | -28% | 90.8% (active) | -11% | -11% | 89.3% (active)
O=C(SC(O)c1ccc(Cl)cc1)c1ccccc1 (stereo not given) | -7% | 58% | 79.8% (active) | -7% | 57% | 74.5% (active) | -3% | 68% | 85.3% (active) | -4% | 58% | 22.9% | -5% | 57% | 64.9% | -8% | 60% | 81.8% (active)
CCc1ccccc1NC1=C(Cl)C(=O)c2ccccc2C1=O | 99% (active) | 98% (active) | -1.85% | 100% (active) | 99% (active) | 10.8% | 100% (active) | 99% (active) | 1.85% | 77% (active) | 99% (active) | -20.3% | 99% (active) | 99% (active) | -0.2% | 99% (active) | 98% (active) | 10%
CC(/C=C/c1cccc(C)c1)=N\NC(N)=S | 14% | 41% | 30.4% | 12% | 38% | 53.4% | 16% | 34% | 86.2% (active) | 1% | 11% | 38.6% | 20% | 26% | 81.1% (active) | 23% | 38% | 80.5% (active)
C/C(=N\NC(=S)NNC(=S)N1CCCc2ccccc21)c1ccccn1 | 3% | 96% (active) | 95.9% (active) | -16% | 96% (active) | 95.7% (active) | 30% | 97% (active) | 96.7% (active) | -23% | 96% (active) | 95.8% (active) | -6% | 97% (active) | 90.7% (active) | 5% | 95% (active) | 95.6% (active)
O=Cc1cc([N+](=O)[O-])ccc1O | 95% (active) | 99% (active) | 93.8% (active) | 98% (active) | 99% (active) | 96.7% (active) | 86% (active) | 99% (active) | 98.5% (active) | 96% (active) | 99% (active) | 74.2% (active) | 97% (active) | 99% (active) | 94.8% (active) | 98% (active) | 99% (active) | 97% (active)
COc1ccc(N=Nc2ccc3oc(=O)c(C(=O)Nc4ccccc4C)cc3c2)cc1 | 3% | 98% (active) | 96.8% (active) | -18% | 97% (active) | 97% (active) | -8% | 96% (active) | 97.5% (active) | 1% | 86% (active) | 93% (active) | -5% | 86% (active) | 97.7% (active) | -2% | 98% (active) | 97.5% (active)
